SENP6 block: SENP6 protease inhibition; inhibition, % at 10 µM; AID 2599; Recombinant SENP6 catalytic domain, aminoluciferin luminescence; 330,000 compounds, 1.8% hits;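 active = inhibition above about 50% at the single tested dose, limit read from the data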;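 also: plate controls were DMSO wells with enzyme for no effect and DMSO wells lacking enzyme for full effect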
Target sequence (Q9GZR1 628-1112 limits assumed): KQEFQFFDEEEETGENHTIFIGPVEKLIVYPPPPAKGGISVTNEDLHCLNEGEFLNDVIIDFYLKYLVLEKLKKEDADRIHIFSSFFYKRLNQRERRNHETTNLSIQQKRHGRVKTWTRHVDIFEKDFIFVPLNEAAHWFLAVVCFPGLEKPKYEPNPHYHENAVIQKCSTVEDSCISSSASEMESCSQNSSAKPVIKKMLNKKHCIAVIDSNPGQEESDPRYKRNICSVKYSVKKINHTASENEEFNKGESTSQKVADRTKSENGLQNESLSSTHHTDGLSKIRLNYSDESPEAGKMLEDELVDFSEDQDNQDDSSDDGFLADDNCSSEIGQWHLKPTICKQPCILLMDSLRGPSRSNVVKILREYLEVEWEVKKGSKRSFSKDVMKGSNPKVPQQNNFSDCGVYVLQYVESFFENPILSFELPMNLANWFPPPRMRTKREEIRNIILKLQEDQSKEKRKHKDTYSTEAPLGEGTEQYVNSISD
HSP90 refold inh: inhibitors of HSP90 luciferase refolding in rabbit reticulocyte lysate; inhibition, % at 5.6 µM; 290,000 compounds, 0.91% hits; luciferase refolding luminescence, 3 h;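 active = inhibition above the screen-wide mean plus 3 SD, computed separately per campaign, cut at about 16% in these data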;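 also: 0% = DMSO wells and 100% = 60 µM geldanamycin wells; inhibitors lower the luminescence because luciferase stays unfolded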
SENP8 block-1: blocks the human protease SENP8; Q96LD8; purified SENP8, Z-RLRGG-aminoluciferin cleavage, luminescence; inhibition, % at 10 µM; 330,000 compounds, 1.2% hits; in the data active = inhibition above about 50%
SENP8 block-2: SENP8 (human) protease inhibition. Q96LD8. recombinant SENP8, Nedd8 substrate fluorescence. inhibition, % at 20 µM. 360,000 compounds, 0.64% hits; in the data active = inhibition mostly above about 40%, no sharp cut-off; inactive = mostly below about 27%
SENP7 inh: inhibitors of human SENP7 protease; Q9BQF6; recombinant SENP7, Z-RLRGG-aminoluciferin luminescence, 40 min; inhibition, % at 5 µM; 330,000 compounds, 1.5% hits;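 active = inhibition above about 50% at the single test dose, limit read from the data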;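 also: plate controls were DMSO with enzyme for no effect and no enzyme buffer wells for full effect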
SENP8 confirm: human SENP8 inhibition, confirmed; Recombinant SENP8, Z-RLRGG-aminoluciferin luminescence, 60 min; 6,200 compounds, 40% hits; AID 488912; inhibition, % at 12.5 µM; shares compounds with SENP7 inh;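 active = mean inhibition across replicates above about 50%, limit read from the data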
SENP6 conf: confirmation of human SENP6 protease inhibitors; shares compounds with SENP7 inh; recombinant SENP6, Z-RLRGG-aminoluciferin luminescence; inhibition, % at 12.5 µM; 6,200 compounds, 58% hits
SENP7 conf: confirmation of human SENP7 protease inhibitors. recombinant SENP7, Z-RLRGG-aminoluciferin luminescence, 40 min. inhibition, % at 12.5 µM. shares compounds with SENP7 inh. 6,200 compounds, 69% hits
Casp3 SENP sel: caspase-3 inhibition (SENP selectivity assay) | 6,200 compounds, 60% hits | inhibition, % at 12.5 µM | AID 488918 | shares compounds with SENP7 inh | purified caspase-3, Z-DEVD-aminoluciferin luminescence, 60 min;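 active = mean inhibition above about 50%, limit read from the data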;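 also: plate controls were enzyme with DMSO for no effect and wells without caspase-3 for full effect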
Target sequence (P42574 28-227 limits assumed): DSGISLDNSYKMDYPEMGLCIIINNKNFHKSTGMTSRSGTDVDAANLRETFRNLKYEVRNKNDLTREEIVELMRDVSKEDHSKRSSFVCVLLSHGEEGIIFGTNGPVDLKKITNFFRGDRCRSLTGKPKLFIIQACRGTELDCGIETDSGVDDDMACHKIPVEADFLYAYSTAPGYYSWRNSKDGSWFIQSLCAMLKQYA
SENP luc ctr: luminescence interference (SENP counter-screen) | shares compounds with SENP7 inh | Pre-incubated SENP8/Z-RLRGG-aminoluciferin, luciferase luminescence interference | inhibition, % at 12.5 µM | 6,200 compounds, 39% hits | AID 488919;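 active = mean inhibition above about 50% when retested at one dose, limit read from the data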;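 also: plate controls were DMSO wells with completed reaction for no effect and substrate without enzyme for full effect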
The depositor's hits bear a star; x = no result shown. Shown are actives, neighbours in structure and some others; about 2.7% of the full set was active somewhere.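 The calls were made as follows, unless noted: active = mean inhibition above about 50% in the one-dose retest (limit read from the data); inactive = the rest.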

SMILES	SENP6 block	HSP90 refold inh	SENP8 block-1	SENP8 block-2	SENP7 inh	SENP8 confirm	SENP6 conf	SENP7 conf	Casp3 SENP sel	SENP luc ctr
O=C(CC1Nc2ccccc2NC1=O)NCCc1ccccc1 (configuration not stated)	0.7	0.4	3.9	-272.8	5.3	x	x	x	x	x
COc1ccc(OC)c(C(=O)CSc2nc3cccnc3n2C)c1	-8.8	-1.8	-0.3	-15.5	-1.9	x	x	x	x	x
CCOC(=O)c1sc(NC(=O)c2ccc(=O)[nH]c2)nc1C	7.8	2.5	-3.5	-66.7	5.8	x	x	x	x	x
COc1ccc(NC(=O)COc2ccccc2Cc2ccccc2)cn1	6.2	x	-22.7	-3.1	-0.1	x	x	x	x	x
CCSc1nnc(NC(=O)c2cccnc2Cl)s1	26.1	1.1	-12.9	5.9	-2.4	x	x	x	x	x
O=[N+]([O-])c1cccc(-c2nc(Oc3ccc(Cl)cc3)c3ccccc3n2)c1	x	-2.0	x	x	x	x	x	x	x	x
Cc1ccc(N(C)C(=O)c2cc(S(=O)(=O)N3CCc4ccccc43)cn2C)cc1	-13.9	3.2	-10.3	3.4	-12.6	x	x	x	x	x
O=C(O)c1cccc(NC(=O)C2CCCO2)c1 (configuration not stated)	5.6	1.9	-0.5	8.3	13.5	x	x	x	x	x
CCOC(=O)c1sc(=NC(=O)c2ccccc2)n(C)c1C	-30.1	-8.5	34.5	-192.4	53.5*	17.8	14.0	14.9	12.5	3.7
CCOP(=O)(OCC)/C(=N/OC(=O)c1ccc(Cl)cc1Cl)C(N)=O	-22.3	-2.8	2.3	21.0	2.2	x	x	x	x	x
O=c1c2c(nc3cc(-c4cccc(Cl)c4)[nH]n13)CCC2	50.2*	1.4	45.3	-269.5	56.5*	-24.9	-10.8	11.6	19.6	-8.1
COc1ccccc1N1CN(CCc2ccccc2)CNC1=S	-0.1	3.2	-0.6	11.2	-2.0	x	x	x	x	x
COc1cccc(-c2nnc(-c3ccco3)o2)c1	66.7*	7.0	49.0	-110.9	55.4*	57.8*	56.1*	87.0*	80.2*	65.0*
NNc1nc(-c2ccccc2)nc2sc3c(c12)CCCC3	79.0*	7.9	65.7*	-150.4	79.8*	-7.1	11.8	19.7	15.6	15.5
COc1ccc(-n2nc3ccc(N)cc3n2)cc1Cl	85.7*	10.7	88.1*	-307.2	58.5*	39.7	80.9*	95.0*	56.6*	46.0
O=C(O)c1cccc(NC(=O)c2cccc(S(=O)(=O)N3CCc4ccccc43)c2)c1	53.7*	-0.3	21.7	4.0	-0.2	41.4	37.2	70.0*	2.7	43.1
O=C(Nc1ncc(Cc2ccccc2)s1)c1cccs1	53.0*	12.8	40.3	-48.7	58.3*	56.6*	56.9*	83.3*	37.3	52.9*
O=C1C=C(NCc2ccco2)C2(CCCCC2)O1	-17.6	5.1	-0.8	19.1	4.8	x	x	x	x	x
O=C(O)c1ccc(COc2c(F)c(F)cc(F)c2F)cc1	80.1*	1.2	40.7	9.3	48.4	66.3*	66.7*	89.6*	90.2*	78.6*
COc1cc2c(cc1OC)CN(C(=O)CSc1nc(N)c(C#N)cc1C#N)CC2	2.6	1.6	3.2	-265.0	9.8	x	x	x	x	x
CCCn1cc(SCC(=O)NCc2ccco2)c2ccccc21	1.1	-1.9	0.4	4.9	8.3	x	x	x	x	x
COc1ccc(/C=N/Nc2cc(N(C)C)nc(N(C)C)n2)cc1	80.1*	1.0	16.8	-6.0	72.0*	38.2	82.5*	80.8*	-2.2	-4.7
O=Cc1ccccc1OCc1ccc2c(c1)OCO2	96.9*	-3.0	91.1*	13.2	92.1*	96.4*	97.1*	100.8*	95.3*	89.8*
Nc1[nH]nc2c1NN(c1ccc(Cl)cc1Cl)N2	65.0*	-3.8	37.1	14.7	39.1	-3.3	-5.1	-5.9	-3.2	0.0
O=c1c(-c2ccc(F)cc2)coc2cc(O)ccc12	86.3*	0.6	82.3*	-236.4	-16.7	89.5*	90.2*	99.0*	93.7*	89.6*
SMILES	SENP6 block	HSP90 refold inh	SENP8 block-1	SENP8 block-2	SENP7 inh	SENP8 confirm	SENP6 conf	SENP7 conf	Casp3 SENP sel	SENP luc ctr
Cc1cc(C)cc(C(=O)Nc2nc3ccccc3[nH]2)c1	2.3	-1.7	-24.2	-2.5	-11.1	x	x	x	x	x
COCOc1ccc(-c2cc(=O)c3c(OCOC)cc(OCOC)cc3o2)cc1	-6.5	x	-2.0	-104.6	-8.9	x	x	x	x	x
N=c1oc2ccc(Cl)cc2cc1C(=O)Nc1ccc(F)cc1	-20.5	-3.7	-4.2	4.1	-12.9	x	x	x	x	x
CC(=O)Oc1ccc(/C=C2/CCc3ccccc3C2=O)cc1	96.8*	2.5	95.3*	6.5	96.5*	96.0*	99.7*	101.7*	94.2*	98.3*
COc1cc(OC)cc(C(=O)OCC(=O)c2cc(C)n(CC3CCCO3)c2C)c1 (configuration not stated)	68.0*	x	47.9	0.2	21.7	57.4*	49.1	78.8*	52.8*	3.4
COC(=O)c1sccc1N/N=C/c1cccc(OC)c1O	93.9*	1.3	92.2*	-402.1	98.7*	7.7	78.1*	86.6*	69.9*	30.6
CC(C)Cc1csc(NC(=O)c2ccc(Br)cc2)c1C(=O)O	93.8*	-0.2	87.6*	7.3	-5.3	92.2*	94.0*	92.5*	80.3*	58.4*
Brc1ccccc1-n1nnc(-c2nccs2)n1	61.3*	14.2	54.6*	16.1	55.7*	45.9	44.7	78.9*	66.2*	65.4*
COc1cc(OC)c2c(c1)O/C(=C\c1ccccc1)C2=O	68.1*	x	56.6*	-397.0	53.5*	72.0*	67.7*	83.3*	47.2	72.4*
Cc1ccc(C)c(S(=O)(=O)N2CCN(C(=O)c3ccc(C)s3)CC2)c1	7.6	-1.3	7.0	7.5	-2.6	x	x	x	x	x
COc1cccc(/C=N/NC(=O)CNC(=O)COc2cccc(C)c2)c1O	-2.2	1.6	0.8	-265.6	9.6	x	x	x	x	x
O=C(NNC(=S)Nc1ccccc1Cl)c1ccccc1Cl	73.1*	0.3	73.7*	8.4	49.9	40.1	28.0	18.3	9.7	12.6
CC(C)c1ccc(/C=C/C(=O)Nc2nncs2)cc1	84.3*	4.3	72.7*	-31.2	89.6*	33.2	54.2*	81.6*	62.7*	16.7
Cc1ccc2nc(N3C(=O)CNC3=S)sc2c1	94.2*	10.0	91.3*	-26.2	89.0*	-8.3	92.5*	100.3*	94.6*	27.2
COc1ccc2c(c1)OC(=O)CC2c1cc(OC)c(OC)c(OC)c1 (configuration not stated)	x	x	x	17.7	6.9	x	x	x	x	x

Bioassay records (PubChem BioAssay)
